Screen size: about 360,000 compounds; about 3,900 (1.1%) were called active. The full list was thinned out, with actives kept by preference. Unmarked numbers belong to inactive results.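 The calls were made as follows: active = mean replicate inhibition score of at least 50 and every replicate individually at or above 50; inconclusive = only one of the two criteria met; inactive = mean below 50 and not all replicates reaching 50.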
test: blockers of JRFL envelope-mediated fusion – HeLa-JRFL effector, CEM21 target cells, luciferase, primary screen (AID 651610); details: HeLa-JRFL Env/CEM21 cell fusion, hits give high values; at 16.7 µM unless noted;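 also: 0% = plate neutral controls and 100% = maraviroc near 300 nM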

Row | Compound | inhibition
1 | CCC(=O)N[C@H]1C=C[C@@H](CC(=O)NCC2CCCCC2)O[C@H]1CO | 4.15%
2 | C[C@H]1CN([C@@H](C)CO)C(=O)c2cc(C#CC3(O)CCCC3)cnc2O[C@@H]1CN(C)C(=O)Cc1ccccc1 | 15.7%
3 | CCNC(=O)Nc1ccc2c(c1)C(=O)N(C)[C@H]1CC[C@@H](CC(=O)N[C@@H](C)c3ccccc3)O[C@H]1CO2 | 0.456%
4 | CCOC(=O)N1CCN(C(=O)c2nn(-c3ccc(C)cc3)c(=O)c3c2c2ccccc2n3C)CC1 | -11% [at 12.3 µM]
5 | OCCCNc1nccc(-c2cc(Nc3cccc(Cl)c3)ncn2)n1 | 95.7% [at 12.3 µM] (active)
6 | C[C@@H]1CN([C@@H](C)CO)C(=O)c2cc(-c3cncnc3)cnc2O[C@@H]1CN(C)Cc1ccncc1 | 1.5%
7 | CN(C)C(=O)C[C@H]1C[C@H]2c3cc(NC(=O)Nc4ccccc4F)ccc3O[C@H]2[C@@H](CO)O1 | 1.88%
8 | O=C(NNC(=O)c1ccc(-c2ccccc2)cc1)Nc1ccccc1 | 17% [at 12.3 µM]
9 | COc1ccc(S(=O)(=O)N(C)C[C@H]2OCCCC[C@@H](C)Oc3ccc(NC(=O)c4ccncc4)cc3C(=O)N([C@H](C)CO)C[C@@H]2C)cc1 | 13.6%
10 | C[C@@H]1CN([C@H](C)CO)C(=O)c2cc(C#CC3(O)CCCC3)cnc2O[C@H]1CN(C)C(=O)C1CCC1 | 1.03%
11 | c1ccc(CNc2ncnc3[nH]ncc23)cc1 | 27.4% [at 12.3 µM]
12 | Cc1noc(C)c1S(=O)(=O)Nc1ccc2c(c1)CC(=O)N([C@@H](C)CO)C[C@H](C)[C@@H](CN(C)S(=O)(=O)c1cn(C)cn1)O2 | -11.7%
13 | NC(=O)CSc1nnc(NC(=O)c2ccc(Br)o2)s1 | -7.67% [at 12.3 µM]
14 | CN(C)CCN(C(=O)C1=COCCO1)c1nc2ccc(Cl)cc2s1 | -71.9% [at 12.3 µM]
15 | CC(C)CC(COCc1ccc(Cl)cc1)N1CCN(C(=O)c2ccc(C(F)(F)F)cc2)CCC1=O (stereo not given) | 65.7% [at 12.3 µM] (active)
16 | Cc1c(C(=O)Nc2cccc(S(=O)(=O)N3CCOCC3)c2)oc2ccccc12 | 60.5% [at 12.3 µM] (active)
17 | O=C(NCc1ccccc1)[C@H]1CCCN1C(=O)[C@@H]1CCCN1C(=O)c1ccc(Cl)cc1Cl | -35.2% [at 12.3 µM]
18 | CCCCn1c(SCC(=O)N2CCOCC2)nc2c1c(=O)n(C)c(=O)n2C | -4.99% [at 12.3 µM]
19 | COc1ccc(CCNC(=O)C2CCCN(Cc3nc(-c4cccc(Cl)c4)oc3C)C2)cc1OC (stereo not given) | 81.2% [at 12.3 µM] (active)
20 | Cc1cc(C)cc(OCC(=O)Nc2ccc(S(=O)(=O)Nc3ccccn3)cc2)c1 | 19.9% [at 12.3 µM]
